An excerpt weighted towards active compounds, which were near 5.2% of everything screened.
Tau FP inhib: tau fibrillization inhibition (FP). P10636. K18 P301L tau heparin fibrillization, Alexa594 FP, 6 h. Potency, µM (titrated, usually from 57.7 µM), most hits filed as inhibitors. 0.39% of 280,000 active; also: nearly all actives have a fitted effect of over 55% in size
Target sequence (P10636 561-689 P618L limits assumed): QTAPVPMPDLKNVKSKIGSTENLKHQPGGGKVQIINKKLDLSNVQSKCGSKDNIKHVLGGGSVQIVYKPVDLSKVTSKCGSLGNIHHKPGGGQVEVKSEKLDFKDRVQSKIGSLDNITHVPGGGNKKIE
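FP of Alexa 594-tau after heparin (20 uM) induction. Substrate: human K18 P301L, 15 uM unlabeled, 0.24 uM labeled. Buffer 100 mM sodium acetate pH 7. 6 hr, 37 C.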
Sfp PPTase inh: blocks B. subtilis Sfp PPTase activity. Potency, µM, most hits filed as inhibitors. 3.5% of 310,000 active. AID 1490. Q9F4F7. Biochemical Sfp PPTase activity, qHTS;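 also: the enzyme is Sfp with the accession as filed and its product quenches rhodamine fluorescence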
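Buffer: 50 mM Hepes-Na pH 7.6, 10 mM MgCl2, 0.01% Nonidet P-40, 0.01% BSA. Enzyme 15 nM, pre-exposed to compound 15 min; substrates then added and fluorescence change tracked over 30 min.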
Tau ThT inhib: blocks human tau fibril formation measured by thioflavin T. P10636. recombinant tau K18 P301L, heparin-induced fibrillization, ThT fluorescence. Potency, µM (series often up to 57.4 µM), hits mostly inhibitors. 2.1% of 270,000 active; also: nearly all actives have a fitted effect of over 55% in size
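Recombinant human tau K18 fragment […] carrying P301L, 15 uM unlabeled plus 0.24 uM Alexa 594-labeled, was fibrillized with 20 uM heparin in 100 mM sodium acetate pH 7 for 6 hr at 37 C; 30 uM ThT fluorescence read after 1 hr.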
Coupling enz: coupling enzyme interference in Giardia aldolase counter-screen; 0.67% of 290,000 active; AID 2472; coupling enzyme system counterscreen, AmpLite Red fluorescence; activity change, negative = inhibition, % at 58.2 µM, hits read low; in the data active = activity change below about -30%
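Final compound at 57.5 uM, incubated 10 min at RT with coupling enzyme reagent (glyceraldehyde-3-phosphate), then 20 min with substrate and AmpLite Red detection. Fluorescence read at 525/598 nm; tests interference with the coupling assay, not aldolase inhibition.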
Tau fluor cs: counter-screen for tau fibril formation inhibitors; tau K18 P301L Alexa594 fluorescence, heparin fibrillization; Potency, µM (doses to about 57.7 µM); 0.93% of 280,000 active; AID 1463; also: nearly all actives have a fitted effect of over 55% in size
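Human tau K18 P301L (15 uM unlabeled, 0.24 uM Alexa 594-labeled) in 100 mM sodium acetate pH 7 with 20 uM heparin, 6 hr at 37 C. ThT 30 uM added, 1 hr ambient; Alexa 594 FP and total fluorescence read at 555/632 nm.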
Hits are given with their value; – = inactive; ? = inconclusive; · = not tested or not shown; [ ] = dose if it differs, or a comment. Unless noted, calls follow the shape of the dose curve; as a rule, active = well fitted curve in the direction sought with a large enough effect; inconclusive = small, poorly fitted or top-dose-only effect, or another doubt; inactive = no such curve, though single readings can be large; an effect the other way counts as inactive or inconclusive.

SMILES | Tau FP inhib | Sfp PPTase inh | Tau ThT inhib | Coupling enz | Tau fluor cs
CCOC(=O)c1c(C2COc3ccccc3O2)csc1N (stereo not given) | – | – | ? | – | 25µM[quencher]
COc1cccc(CS(=O)(=O)c2nnnn2-c2ccc(F)cc2Br)c1 | – | – | – | – | –
Cc1ccc(C)c(Cn2c(=O)cc(C(F)(F)F)c3c(C)nn(C)c32)c1 | – | · | – | · | –
O=C(O)Cc1ccc(N=Nc2c(O)c(C(=O)O)cc3ccccc23)cc1 | ? | – | 13µM | – | –
CC1(OC(=O)CCc2ccccc2)C(=O)C=C2C=C(c3ccc(C#N)cc3)N(CCc3c[nH]c4ccccc34)C=C2C1=O (stereo not given) | –[11.6 µM] | – | ? | – | –[11.6 µM]
Cc1ccc(/C=C/C(=O)N2CCN(S(=O)(=O)c3ccc(C)c(C)c3)CC2)o1 | – | 18µM | ? | – | –
Cc1ccc(C)c(NC(=O)Cn2cc(S(=O)(=O)N3CCCC3)c(S(=O)(=O)N3CCCC3)c2)c1 | – | · | – | · | –
COC(=O)c1ccccc1S(=O)(=O)N1CCc2nc(COc3ccccc3)c3c(c2C1)CO[C@@H](C)C3 | –[11.6 µM] | – | –[11.5 µM] | – | –[11.6 µM]
COC(=O)N1CCC2(CC1)CN(c1cccc(-c3ccccc3)c1)C2 | · | 79µM | · | – | ·
CC1(C)OC(c2ccccc2)=C/C(=C/C=Nc2ccccc2)O1 | – | – | ? | – | –
CN(C)CCNC(=O)/C(=C/c1ccc(-c2ccc(Cl)cc2)o1)NC(=O)c1ccccc1 | – | – | – | – | –
COc1ccc(C(=S)N2CCC(C(N)=O)CC2)cc1Br | – | 40µM | – | – | –
CC1CCN(S(=O)(=O)c2ccc3c4c2CC(=O)N4CC(C)S3)CC1 (stereo not given) | · | – | · | -33.1 | ·
CCOc1ccc(-c2nc(=S)[nH][nH]2)cc1 | – | ? | – | – | –
CCC1(CC)C(=O)C2=C3C1[C@H](C(=O)OC)CC(C(=O)OC)C[C@H]3[C@H]1C(=O)N(C)C(=O)[C@H]1[C@H]2C (stereo not given in full) | · | – | · | – | ·
O=C(N=Nc1ccc(NOC(=O)c2ccccc2Br)cc1)c1ccccc1O | ? | 79µM | 10µM | – | ?
COc1cc(NC(=O)Nc2ccccc2OC)c(OC)cc1NC(=O)CN1CCCCC1 | ? | – | ? | – | ?
Cn1cc(C(=O)O)c(=O)c2cc(S(=O)(=O)N3CCOCC3)ccc21 | – | · | – | · | –
Cc1ccc(C)n1-c1ccc(N2CCOCC2)cc1 | – | – | 8.9µM | – | –
CC1(C)C=C2C(=NN(c3ccccc3)C(N)=C2C#N)CO1 | · | 45µM | · | -62 | ·
CCOC(=O)C1=C(C)N=c2s/c(=C\c3ccc(O)c([N+](=O)[O-])c3)c(=O)n2C1c1ccccc1OC (stereo not given) | · | – | · | – | ·
CC(=O)Nc1ccccc1O | – | – | – | – | –
CN(CCNC(=O)CCNC(=O)Cn1ccc2ccccc2c1=O)Cc1ccccc1 | 22µM | – | – | – | 16µM[quencher]
Nn1c(Cc2ccccc2)n[nH]c1=S | –[2.34 µM] | – | – | – | –[2.34 µM]
COc1cc(/C=C/[N+](=O)[O-])ccc1OC(=O)c1cc2ccccc2oc1=O | · | 3.55µM | · | – | ·
SMILES | Tau FP inhib | Sfp PPTase inh | Tau ThT inhib | Coupling enz | Tau fluor cs
CCOP(=O)(OCC)C(C#N)=C1SCN(c2ccc(Cl)cc2)CS1 | ? | ? | 2µM | – | –
O=C(c1ccc2c(Cl)c3c(nc2c1)CCCC3)N1CCN(c2cccc(C(F)(F)F)c2)CC1 | – | · | ? | · | –
O=C(CNCC1CCCO1)Nc1ccc(N2CCCCCC2)cc1 (stereo not given) | – | 56µM | ? | – | –
O=C(Nc1ccccc1)[C@@H]1[C@@H]2C(=O)N(c3ccc(F)cc3)C(=O)[C@@H]2[C@H]2C=CC=NN21 | – | 35.5µM | ? | – | –
Cc1sc2nc(-c3ccncc3)[nH]c(=O)c2c1-c1ccccc1 | – | – | – | – | –
COc1ccc(OC)c(NC(=O)CSc2nnc(-c3ccco3)n2-c2ccc(C(=O)O)cc2)c1 | – | 56µM | – | – | –
Cc1cc(C)c2c(N)c(S(=O)(=O)c3ccccc3)sc2n1 | – | 89µM | – | – | –
CO/N=C(\Cn1ncc(N2CCCC2)c(Br)c1=O)c1ccc(Cl)cc1 | – | 89µM | – | – | –
CCCC(=O)N1CCN(c2ccc(NC(=O)c3ccc([N+](=O)[O-])o3)cc2)CC1 | – | – | 3.98µM | – | –
Clc1cccc(-n2ncc3c(Nc4ccc5c(c4)OCCO5)ncnc32)c1 | ? | · | ? | · | 6.3µM[quencher]
O=C(Cn1cc(S(=O)(=O)Cc2cccc(F)c2)c2ccccc21)N1CCOCC1 | · | 56µM | · | · | ·
C=CCOc1cccc(/C=C2\C(=O)N(Cc3ccc(C)cc3)C(C)=C2C(=O)OC)c1 | – | – | ? | – | –
O=C(Nc1ccc(OC(F)F)cc1)Nc1cccc(C(F)(F)F)c1 | 25µM | – | – | – | ?
C=CCNC(=S)N/N=C(\C)c1cccc(NC(C)=O)c1 | – | 50µM | – | – | –
CC1CCN(c2cc(N3CCOCC3)c([N+](=O)[O-])cc2F)CC1 | – | – | ? | – | ?
CCn1c2ccccc2c2cc(CN3CCN(Cc4ccc(Cl)cc4)CC3)ccc21 | – | · | ? | · | –
COCC(=O)N1CCC[C@@]2(CCN(C(=O)Nc3cccc(F)c3)C2)C1 | · | – | · | – | ·
CC1CCN(S(=O)(=O)c2cc3c4c(c2)CC(=O)N4CCC3)CC1 | ? | · | – | · | –
CCNc1sc(C(=O)c2cccs2)c(N)c1C#N | ? | 44.7µM | 28.2µM | – | ?
Cc1cc(C)c(Cn2c3ccccc3c3cnn(CC(=O)NC4CCC(C)CC4)c(=O)c32)c(C)c1 (stereo not given) | – | · | – | · | –
Nc1c(C(=O)Nc2ccccc2)sc2nc(-c3ccco3)ccc12 | – | 7.9µM | ? | – | ?
O=[N+]([O-])c1ccc(/C=N/NC(=S)Nc2ccc(Cl)cc2Cl)s1 | – | 56µM | ? | – | ?
O=C(CNc1cccc2ccccc12)N/N=C/c1ccc(OC(=O)/C=C/c2ccco2)cc1 | – | – | ? | – | ?
C=CCOc1c(Br)cc(/C=N/n2c(CC)n[nH]c2=S)cc1Br | – | 79µM | – | – | –
COc1ccc(C2NCCc3c2[nH]c2ccccc32)cc1CN1CCc2cc(OC)c(OC)cc2C1C (stereo not given) | · | – | · | – | ·
SMILES | Tau FP inhib | Sfp PPTase inh | Tau ThT inhib | Coupling enz | Tau fluor cs
COc1cccc(NC(=S)Nc2ccc(O)cc2)c1 | ? | 20µM | 17.8µM | – | ?
COc1ccc2nc(/N=C/c3c(C)[nH]n(-c4ccc(C)cc4)c3=O)sc2c1 | – | – | 18µM | – | ?
O=C1CC(=O)N(CCc2ccccc2)C(=O)N1CCc1ccccc1 | ? | ? | 28µM | – | –
Cc1ccc(C(=O)Cn2c3c(sc2=N)CCCC3)cc1 | – | – | ? | – | –
COc1cccc(NC(=O)CSc2nc3cc(OC)c(OC)cc3c3nc(-c4ccccc4)nn23)c1 | – | · | – | · | –
CCOC(=O)N1CCN(/[N+]([O-])=N/Oc2ccc([N+](=O)[O-])cc2[N+](=O)[O-])CC1 | · | – | · | – | ·
Cc1ccc2c(c1)c1ncnc(N3CCOCC3)c1n2C | – | – | – | – | –
CCCOC(=O)c1ccc(Oc2cn[nH]c2-c2ccc(OCC(=O)NN)cc2O)cc1 | – | – | – | – | 28µM[quencher]
O=C(O)c1ccc(/C=N/n2cc(-c3ccccc3)[nH]c2=S)cc1 | – | 18µM | ? | – | –
CN(NC(=O)/C=C/C(=O)O)c1ncc(C(F)(F)F)cc1Cl | – | 56µM | – | – | –
O=C1CCCC(=NCc2ccco2)C1 | – | – | – | – | –
Cc1cccc(-c2c3c(=O)n(C)c(=O)n(C)c3cn2-c2ccccc2O)c1 | – | 50µM | – | -39 | –
Cc1nc(NCc2ccccc2)c2nc(-c3ccccc3)n(CCCN3CCOCC3)c2n1 | – | – | – | – | –
Cc1cc(Cl)ccc1NC(=S)N(CCCN1CCOCC1)Cc1cccs1 | – | 45µM | – | – | –
